# Screening data (PubChem)
# An excerpt weighted towards active compounds, which were near 2.1% of everything screened.
# D2 ag-1 = D2 dopamine receptor (human) agonism | activation, % at 2 µM | HEK293 T-REx D2 cells, calcium flux agonist mode | P14416 | AID 485358 | actives 0.53% (n = 340,000);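 active = activation over 3 SD above normal in the single-dose calcium agonist read, cut at about 30% in these data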; also: 0% is about no effect
# Target sequence (P14416 whole entry, looked up): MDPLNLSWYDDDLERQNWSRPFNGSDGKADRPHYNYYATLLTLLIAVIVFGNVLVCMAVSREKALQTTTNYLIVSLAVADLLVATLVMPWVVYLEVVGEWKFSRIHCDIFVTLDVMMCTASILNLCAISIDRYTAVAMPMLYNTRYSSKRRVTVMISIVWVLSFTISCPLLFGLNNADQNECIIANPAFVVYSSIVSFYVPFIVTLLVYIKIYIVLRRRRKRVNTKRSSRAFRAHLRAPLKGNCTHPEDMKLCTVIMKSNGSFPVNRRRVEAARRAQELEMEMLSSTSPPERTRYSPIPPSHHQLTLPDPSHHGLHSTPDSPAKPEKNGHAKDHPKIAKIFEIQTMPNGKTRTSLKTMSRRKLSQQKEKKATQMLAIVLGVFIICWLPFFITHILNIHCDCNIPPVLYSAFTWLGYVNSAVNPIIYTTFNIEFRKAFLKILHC
#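 Tetracycline-induced HEK293 Trex cells with D2 receptor force-coupled to calcium signaling, plated overnight at 30 C and loaded with no-wash calcium dye. Calcium flux read kinetically for 180 s after compound addition; responses flag agonists.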
# D2 PAM-1 = human D2 receptor positive allosteric modulation. AID 624464. potentiation, % (test concentration not listed). DiscoveRx D2 beta-arrestin cells, luminescence, 90 min; 100% = 57 uM dopamine signal. actives 0.23% (n = 360,000); in the data active = potentiation above about 50%; inconclusive = mostly about 30% to 49%
#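 PathHunter beta-arrestin assay in DiscoveRx D2 cells. Compounds were added with an EC20 of dopamine (50 nM final) for 90 min at 37 deg C. Luminescence was read 1 h after detection reagent, with 57 uM dopamine as the EC100 control.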
# D2 antagonist = D2 dopamine receptor (human) antagonism; P14416; HEK293 TREx D2 cells, calcium flux, dopamine EC80; inhibition, % at 10 µM; actives 2% (n = 340,000); in the data active = inhibition above about 30%; inactive = below that, where a call was filed; also: 0% is about no effect
#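 Dopamine at EC80 is the agonist stimulus; test compounds precede it by 180 s. Calcium flux read kinetically in a force-coupled, inducible HEK293 T-REx D2 cell line.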
# D2 ag-2 = activates the human D2 dopamine receptor | P14416 | actives 0.084% (n = 360,000) | activation, % (test concentration not listed) | DiscoveRx PathHunter D2 beta-arrestin, luminescence, 90 min; 100% = 57 uM dopamine signal; in the data active = activation above about 40%; inconclusive = between about 15% and that limit
#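 DiscoveRx PathHunter D2 beta-arrestin cells (2,100/well) attached overnight, then compound-stimulated 90 min at 37 C in HBSS/10 mM HEPES/0.1% Tween-20 buffer; beta-galactosidase complementation read by luminescence after 1 h at ambient temperature. Dopamine 57 uM final (EC100) as control.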
# LDHA block = LDHA (human) enzyme inhibition; actives 0.15% (n = 480,000); P00338; purified LDHA, NADH/diaphorase-resazurin fluorescence; stronger effect = lower value; activity change, % (values are at about 110 or 230 µM); in the data active = activity change below about -30%; inconclusive = mostly about -25% to -30%;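 also: plate controls were DMSO wells for no effect and wells without enzyme for full effect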
#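 Enzyme activity of human lactate dehydrogenase 5 (2 nM; 0.06 mM NADH, 0.2 mM pyruvate, 5 min, RT) is measured via a resazurin/diaphorase fluorescence readout of residual NADH.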
# D2 PAM-2 = positive allosteric modulators of human D2 dopamine receptor; HEK293 T-REx D2, calcium flux, EC20 dopamine potentiation; actives 0.34% (n = 340,000); potentiation, % at 10 µM; AID 485347;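 active = potentiation over 3 SD above the plate norm, cut at about 30% in these data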; also: 0% is about no effect
#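 Tetracycline-induced HEK293 T-REx cells force-coupled to calcium signalling expressed D2; compounds were pin-added after a 10 s baseline, read kinetically 180 s, then an EC20 dopamine challenge followed with a further 180 s calcium read.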
# * marks the source's active call; other numbers are inactive results; u = inconclusive; x = no result given.
SMILES,D2 ag-1,D2 PAM-1,D2 antagonist,D2 ag-2,LDHA block,D2 PAM-2
O=C(CCn1nnc2ccccc21)OCC(=O)c1ccccc1,x,x,x,x,-3.0,x
CC(C)(C)CC(=O)Nc1cccc(C(=O)O)c1,x,x,x,x,-5.7,x
COC(=O)c1cc(C(=O)Nc2ccc(S(=O)(=O)NC(C)(C)C)cc2)cc([N+](=O)[O-])c1,1.5,7.4,-12.8,4.6,0.9,-2.4
Cc1ccc(/C=N/NC(=O)C2CC(=O)N(c3ccccc3)C2)s1 (stereo not drawn),-0.8,-21.9,-17.6,-4.0,-3.9,-7.6
Nc1cc2c(cc1[N+](=O)[O-])OCCOCCOCCO2,1.5,2.0,11.3,3.8,6.3,-6.5
CC(C)(C)OC(=O)N1CCC(c2c(C(=O)NCC3CCN(C4CCCC4)C3)cnn2-c2ccccc2Cl)CC1 (stereo not drawn),-0.5,-8.7,46.1*,0.4,-0.7,4.7
COc1cc2c(cc1OC)C1=C(C#N)CN(C3CCCCC3)CN1CC2,-1.6,-6.5,40.2*,3.7,-2.2,2.3
Cc1cccn2c(=O)nc(SCC(=O)N3CCCCCC3)nc12,0.3,-18.5,31.1*,0.6,-1.4,-8.6
CN(C)c1ccc(Nc2cccc3nccnc23)cc1,x,x,x,x,11.9,x
O=C(c1cc2c(s1)-c1ccccc1OC2)N1CCc2ccccc2C1,3.8,-1.3,33.1*,-2.6,-5.9,-12.9
CCOCCCNCc1cc(=O)oc2ccc3ccccc3c12,x,x,x,x,6.3,x
COc1ccccc1CNCC(=O)Nc1ccc(N2CCOCC2)cc1,32.8*,-4.2,3.0,-1.0,-10.5,-14.3
CC(=O)Oc1ccc2c(C)c(CC(=O)NCCc3ccccc3F)c(=O)oc2c1OC(C)=O,x,x,x,x,3.5,x
CCOC(=O)CC(NCc1ccc(OC)c(OCC)c1)c1ccc(C)cc1 (stereo not drawn),-0.3,-12.9,60.6*,-0.2,-2.9,-20.1
CN(CC(=O)NC(C)(C)C)C(=O)c1ccc2ccccc2n1,x,x,x,x,-32.5*,x
O=C(O)CCCN1CCOCC1,x,x,x,x,1.8,x
O=C(O)CCc1ccc(-c2ccc(Cl)cc2)n1CC(=O)Nc1ccccc1,-2.0,-4.9,-8.6,-1.2,-1.2,35.6*
CCOc1cc(/C=N/NC(=O)c2cccnc2)ccc1OCC(N)=O,0.2,-27.6,5.2,-3.3,-8.8,10.9
CCN1C(=O)N/C(=C/c2cn(CC)c3ccccc23)C1=O,x,x,x,x,-1.9,x
C/C(=N\NC(=O)c1cccnc1)c1cc(C)oc1C,2.1,-8.2,33.5*,-2.8,-0.2,-6.7
C=CCN(c1ccccc1)S(=O)(=O)c1cccc(C(=O)NC2CCN(Cc3ccccc3)CC2)c1,-0.4,-31.9,66.4*,-3.6,-6.2,-10.2
COc1cccc(NC(=O)N2C3CCCC2CC(NC(=O)C2CC2)C3)c1 (stereo not drawn),0.8,-4.0,34.1*,-3.7,-4.7,-11.1
CCn1cc(CN2CCC(C(=O)Nc3cccc(-c4cccc(F)c4)c3)CC2)cn1,1.9,-36.1,-4.8,-3.0,-3.7,-29.1
CCCN1CCC2(CC1)NC(C(=O)O)Cc1c2[nH]c2ccccc12 (stereo not drawn),0.5,-0.5,-7.7,1.2,0.3,20.9
CCOc1ccc(NC(=O)CN(c2ccc(OC)c(OC)c2)S(=O)(=O)c2ccc(C)cc2)cc1,0.7,-4.8,55.0*,-5.9,-1.2,3.7
SMILES,D2 ag-1,D2 PAM-1,D2 antagonist,D2 ag-2,LDHA block,D2 PAM-2
N#Cc1c(F)cccc1N1CCN(Cc2ccc3c(c2)OCO3)CC1,6.7,-19.0,85.4*,-3.9,-2.7,-35.2
CCOC(=O)c1c(NC(=O)Cn2nnc(-c3ccccc3)n2)sc(C)c1CC,x,x,x,x,-1.3,x
CCCCOc1ccccc1N1CCN(CCCN2C(=O)C3CCCN3C2=O)CC1 (stereo not drawn),0.8,3.7,76.2*,-2.5,-0.9,-23.7
CCOc1cc(/C=C2\CCCc3c2nc2ccccc2c3C(=O)O)ccc1OC,86.6*,6.2,38.1*,-2.5,5.9,-26.8
COc1cc(C(C)=O)ccc1OCC(O)CN(C)Cc1sccc1C (stereo not drawn),x,x,x,x,2.6,x
COCCn1c(SCc2nc3sc(C(=O)OC)c(C)c3c(=O)[nH]2)nc2ccccc21,0.7,-18.6,30.6*,-1.8,-2.9,-4.6
COc1ccccc1CN=c1c([N+](=O)[O-])nn(-c2ccc3c(c2)OCCO3)n1O,-1.1,128.8*,8.3,u,-5.6,4.8
COc1cccc(C(=O)NNC(=O)CCN2CCN(c3ccccc3)CC2)c1,x,-12.4,x,11.0,-3.8,x
O=C(C[n+]1ccccc1)N/N=C/c1cc(Br)ccc1F,0.4,-32.6,-6.8,-4.7,-3.7,-19.0
O=c1c2ccsc2ncn1Cc1coc(-c2cccc(Cl)c2)n1,x,x,x,x,0.0,x
CC(NC(=O)C1CCN(C(=O)c2cccc3ccccc23)CC1)c1ccc(F)cc1 (stereo not drawn),x,x,x,x,-0.1,x
O=C(NCc1ccc(Cl)cc1)C1CCCN(C(=O)c2ccc(Cl)cc2)C1 (stereo not drawn),-0.4,-1.0,38.4*,-0.9,-0.4,2.9
O=C(O)c1cnc(/C=C/c2cc(Cl)c3c(c2)OCO3)s1,x,x,x,x,1.2,x
CC(CN(C)C)CN1c2ccccc2Sc2ccccc21 (stereo not drawn),0.1,-32.5,76.1*,-0.2,-11.0,-21.3
CCCCNC(C(=O)Nc1ccc([N+](=O)[O-])cc1Br)c1ccccc1 (stereo not drawn),-1.0,-15.7,-10.8,-3.7,-31.5*,1.7
Nc1cc2c(cc1[N+](=O)[O-])OCCO2,0.3,-25.6,47.2*,-3.3,-4.4,-8.0
O=C(NC1CCN(Cc2ccccc2)CC1)c1cccc(S(=O)(=O)Nc2ccc(F)cc2)c1,-0.1,-5.6,45.3*,2.1,0.5,-27.9
CCn1c(SCC(=O)N/N=C/c2ccc(C)o2)nnc1-c1ccccc1,1.1,-9.1,56.8*,-3.5,2.4,-5.0
Cc1ccc(NS(=O)(=O)c2cccc(C(=O)NC3CCN(Cc4ccccc4)CC3)c2)c(C)c1,x,-3.2,x,-0.1,0.3,x
CCCCCCSc1ccc([C@H]2N[C@@](CC(C)C)(C(=O)OC)[C@H]3C(=O)N(C)C(=O)[C@@H]23)cc1OC,1.7,-11.3,-9.8,-7.2,-0.7,-0.7
CCCn1c(C)cc(C(=O)COC(=O)Cn2cnc3c2c(=O)n(C)c(=O)n3C)c1C,x,x,x,x,-7.6,x
O=C(c1nc2nc(-c3cccs3)cc(C(F)(F)F)n2n1)N1CCC2(CC1)OCCO2,x,x,x,x,3.4,x
